In PubChem BioAssay:
The source made the active and inactive calls.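 How the source made its calls, unless noted: active means visually confirmed hit in the image check and inhibition above 20%; inconclusive means visually confirmed hit but inhibition not above 20%; inactive means no visual hit in the image check.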

Assay: inhibitors of TNFa-induced NFkB p65 translocation, primary screen, imaging, HUVEC, MLSMR starter and 10KST1 sets (AID 438;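 active means inhibition above 20% together with a positive visual image hit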;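 further: compound added about 3h40 before a 20 min TNFalpha stimulation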;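 on inhibition: signal is the nuclear over cytoplasmic p65 intensity ratio per well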)
Details: HUVEC TNFa-induced p65 nuclear translocation; cell count: measured here: nuclei count (cytotoxicity indicator), at 2.08 µM; inhibition: at 2 µM, stronger effect = higher value, 0% TNFa-plus-vehicle, 100% no-TNFa wells

SMILES	inhibition	cell count
Cc1ccc(-n2ncc3c(NCCCOC(C)C)ncnc32)c(C)c1	-13.1% (inactive)	586
O=C(COc1ccc(-c2nnc(N3CCCCC3)c3ccccc23)cc1)N1CCCCC1	1.4% (inactive)	373
CC(C(=O)N(C)C)N(C#N)c1nc(N(C)C)nc(N(C)C)n1 (stereo not given)	7.4% (inactive)	606
CC(C(=O)NC(=O)NCc1ccccc1)N1C(=O)c2ccccc2C1=O (stereo not given)	6.1% (inactive)	655
CCN(CC)CCN1C(=O)c2ccccc2NC1c1cc(OC)c(OC)c(OC)c1 (stereo not given)	-13.1% (inactive)	672
O=C(NCc1ccccc1)/C(=N\O)c1ccccc1	-5.4% (inactive)	517
Cn1ncc2nc[nH]c(=O)c21	2% (inactive)	709
Clc1ccc(-n2ncc3c(NCc4ccco4)ncnc32)cc1	-17.4% (inactive)	582
COC(=O)c1ccc(Cn2c(O)c(N=O)c3ccccc32)o1	2% (inactive)	485

Assay: endothelial E-selectin expression blockers – imaging, HUVEC, immunofluorescence, MLSMR starter and 10KST1 sets, primary screen (AID 487);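 on inhibition: signal is fraction of cell area covered by stained E-selectin grains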;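 on nuclei count: 100% = median nuclei count of all wells on the same plate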
Details: HUVEC TNFalpha-induced E-selectin immunofluorescence imaging, at 2 µM; inhibition: stronger effect = higher value; nuclei count: measured here: cell number, toxicity

SMILES	nuclei count	inhibition
CCCCCOc1ccccc1C(=O)NCCCC(=O)O	116%	-57.4% (inactive)
Cc1cc(=O)oc(C)c1C(=O)Nc1ccc2nsnc2c1	164%	3.2% (inactive)
CCOC(=O)NC1(C(F)(F)F)C(=O)NC(C)=C1C#N (stereo not given)	129%	5.5% (inactive)
CCc1cc(=O)oc2cc(C)c(CN3CCCC3)c(O)c12	158%	27.1% (inactive)
Cc1cc(Nc2ccc3ccccc3c2)n2ncnc2n1	146%	56.4% (inactive)
O=c1c2c3c(sc2n2cnnc2n1C1CCCCC1)CCC3	172%	-2% (inactive)
Cc1cccc(-n2ncc3c(NCCN4CCOCC4)ncnc32)c1	156%	0.1% (inactive)
CCCCOC(=O)CSC1=C(C#N)C(c2ccc3c(c2)OCO3)CC(=O)N1 (stereo not given)	155%	-163% (inactive)
COC(=O)CSCC(=O)Nc1cc2c(cc1C(C)=O)OCO2	76.4%	-95.3% (inactive)
Cc1c(C)[n+](=O)c2c(n1[O-])CCC2	103%	-51.7% (inactive)
CC1CCN(c2ncnc3c2cnn3Cc2ccc(Cl)cc2)CC1	135%	2.1% (inactive)
Cc1cc(=O)oc(C)c1C(=O)n1nc(C)c2c1C[C@@H]1[C@H]2C1(C)C	176%	-44.9% (inactive)
Cc1cc(=O)oc(C)c1C(=O)NC1CC(C)(C)NC(C)(C)C1	160%	-70.2% (inactive)
O=C(Oc1oc(-c2ccco2)nc1C=Nc1ccccc1)c1ccco1	108%	-2% (inactive)
Cn1c(=O)c2c(nc(NCCCO)n2Cc2cccc(C(F)(F)F)c2)n(C)c1=O	95.4%	-70% (inactive)
Cc1ccc(Oc2nc3c(c(=O)n(Cc4ccccc4F)c(=O)n3C)n2C)cc1	156%	-74.9% (inactive)

SMILES	nuclei count	inhibition
N#Cc1c(N)n(CCOC(=O)c2ccc(Cl)cc2)c2nc3ccccc3nc12	95%	-33.2% (inactive)
CCCc1nnc(NC(=O)Nc2ccccc2OC)s1	100%	14.1% (inactive)
O=C(C1=C(O)C(=O)N(CCCN2CCOCC2)C1c1ccccn1)c1cc2ccccc2o1 (stereo not given)	95.5%	55.2% (inactive)
COc1ccc(CCn2c(=N)c(C(=O)NCc3ccco3)cc3c(=O)n4ccccc4nc32)cc1OC	174%	-94.3% (inactive)
O=C(c1ccccc1)n1c(=S)nc2ccccn21	144%	-18.3% (inactive)
CCc1nc2n[nH]c(N)c2c2c1CCCC2	194%	-224% (inactive)
O=c1c2ccccc2ncn1Cc1ccco1	138%	-74.2% (inactive)
O=C(O)c1cc2sccc2s1	160%	23.1% (inactive)
CC(C)c1[nH]c(=O)c(C#N)c2c1CSC(C)(C)C2	89.3%	4% (inactive)
CC1(C)Cc2c(c(N3CCOCC3)nc3snc(Br)c23)CO1	130%	-99.5% (inactive)
COc1ccc(C2C(C#N)=C(N)Oc3cc(C)n(CCN4CCOCC4)c(=O)c32)cc1OC (stereo not given)	110%	0.9% (inactive)
Cc1ccc(N2C(=O)CC3(CC4C=CC3C4)C2=O)cc1 (stereo not given)	115%	-47.9% (inactive)
CCCc1cc(NCCN2CCOCC2)n2c(nc3ccccc32)c1C#N	105%	-144% (inactive)
CCN(CC)CCCN1C(=O)C(=O)/C(=C(/O)c2ccc(OC)cc2)C1c1ccco1 (stereo not given)	185%	43.5% (inactive)
Cc1ccc(-n2ncc3c(NCCCOC(C)C)ncnc32)c(C)c1	161%	45.2% (inactive)
